# High-throughput results from PubChem.
# MCF10A rerep – induces DNA re-replication in MCF 10a normal breast cells; MCF 10A DNA re-replication, Hoechst nuclear intensity, 48 h; Potency, µM (series often up to 46.1 µM), without a hit: top-dose activity, positive = re-replication, usual class: activators; actives 2.9% (n = 350,000); note: potency is the fitted concentration of half-maximal effect; % of control where 0% means no effect; nearly all actives have a fitted effect of over 50% in size
# Giardia kill – Giardia lamblia killing | Giardia lamblia trophozoite viability | activity change, % at 7.66 µM, hits read low | actives 0.15% (n = 340,000); in the data active = activity change below about -80%; inconclusive = between about -30% and that limit;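 note: parasites exposed to compound for two days anaerobically before the ATP read; % is set by controls: 0 for no effect and ±100 for the full control effect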
#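 Compounds were tested on trophozoites seeded at 100 cells/well and held 48 hrs at 37 deg C anaerobically. An ATP-based luminescent kit measured the remaining live cells.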
# Vif-APOBEC3F blk – inhibitors of Vif-A3F interaction; HeLa A3F-eYFP + Vif (tagged APOBEC3F with the HIV-1 protein that degrades it), YFP fluorescence increase; Potency, µM (highest dose often 46.1 µM), for the others: top-dose activity, negative = active; actives 0.2% (n = 390,000); note: potency is the fitted concentration of half-maximal effect; % of control where 0% means no effect; nearly all actives have a fitted effect of over 65% in size
#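 HeLa cells stably expressing A3F-eYFP plus Vif, plated and incubated overnight at 37 deg C, then exposed to compounds overnight at 37 deg C. Blocked degradation read as raised yellow fluorescence (Ex 488/Em 500-530).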
# Vif-APOBEC3G blk – blocks the Vif interaction with human APOBEC3G; Q9HC16; actives 0.076% (n = 410,000); Potency, µM (highest dose often 46.1 µM), for the others: at the highest dose activity, negative = active, most hits filed as inhibitors; HeLa A3G-eYFP + Vif (tagged APOBEC3G with the HIV-1 protein that degrades it), YFP fluorescence, overnight; note: potency is the fitted concentration of half-maximal effect; % is set by controls: 0 for no effect and ±100 for the full control effect; nearly all actives have a fitted effect of over 60% in size
# Target sequence (Q9HC16 whole entry, looked up): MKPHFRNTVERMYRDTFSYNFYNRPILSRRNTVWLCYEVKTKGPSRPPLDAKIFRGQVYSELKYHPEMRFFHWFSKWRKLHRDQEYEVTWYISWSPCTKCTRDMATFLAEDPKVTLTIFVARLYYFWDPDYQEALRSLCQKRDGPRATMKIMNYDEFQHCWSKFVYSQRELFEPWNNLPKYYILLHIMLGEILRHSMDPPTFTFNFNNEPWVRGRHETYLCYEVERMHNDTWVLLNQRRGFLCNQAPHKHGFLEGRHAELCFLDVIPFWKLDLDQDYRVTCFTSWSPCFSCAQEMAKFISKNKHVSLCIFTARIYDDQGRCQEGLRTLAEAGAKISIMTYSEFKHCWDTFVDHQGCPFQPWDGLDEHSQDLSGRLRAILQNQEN
#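 HeLa cells stably expressing Vif and C-terminally eYFP-tagged A3G, seeded overnight at 37 deg C, then exposed to compound by pintool overnight at 37 deg C. Rise in yellow fluorescence (Ex 488/Em 500-530, Acumen) marks blocked Vif-driven A3G degradation.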
# SW480 rereplic – induces DNA re-replication in SW480 colon adenocarcinoma cells; AID 624297; SW480 DNA re-replication, Hoechst DNA content imaging, 48 h; Potency, µM (top dose mostly 46.1 µM), for inactives: at the highest dose re-replication activation, hits mostly activators; actives 1.8% (n = 340,000); note: potency is the fitted concentration of half-maximal effect; % of control where 0% means no effect; nearly all actives have a fitted effect of over 55% in size
#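 Hoechst fluorescence of nuclei (405 nm excitation, 500-530 nm emission) measured by plate-scanning imager after 48 hr compound exposure at 37 C; re-replication scored as increased number of nuclei with elevated intensity.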
# IL1B secr inh – blocks inflammasome-driven IL-1 beta release; THP-1 LPS/ATP IL-1B secretion, AlphaLISA, 16 h; active compounds read low; activity change, % at 57.5 µM; actives 4.7% (n = 360,000); in the data active = activity change below about -50%; inconclusive = mostly about -30% to -49%; note: % is set by controls: 0 for no effect and ±100 for the full control effect
#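 THP-1 cells pretreated 1 hr with compounds (up to 57.5 uM final), then stimulated with LPS (250 ng/mL final) plus ATP (1.25 mM final); secreted IL-1B measured by AlphaLISA after 16 hr, decreased signal indicating inhibition.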
# * hit, by the source's call; ? = inconclusive; / = not tested or not shown; [ ] = remark or other dose. Shown are actives, neighbours in structure and some others; about 6.9% of the full set was active somewhere. Unless noted, calls come from the whole dose curve; as a rule, active = well fitted curve in the direction sought with a large enough effect; inconclusive = small, poorly fitted or top-dose-only effect, or another doubt; inactive = no such curve, though single readings can be large; an effect the other way counts as inactive or inconclusive.
SMILES,MCF10A rerep,Giardia kill,Vif-APOBEC3F blk,Vif-APOBEC3G blk,SW480 rereplic,IL1B secr inh
Cc1ccc(NC(=O)Cc2ccc(Cl)cc2)nc1,0.2%,-4.2,8.6%,-0.7%,-18.2%,-15.2
CC(C)c1ccc(OCCCCCN2CCOCC2)cc1,?,-5.2,8.6%,-4.7%,0.9%,-4.1
COCc1cc(C)nc2sc3c(c12)NC(c1ccc(O)cc1)N(c1ccc(OC)cc1)C3=O (centres undefined),/,/,4.9%,?,/,/
CCC(=O)N1CCN(c2ccc(NC(=O)c3cc4ccccc4o3)cc2Cl)CC1,?,-5.8,0.0%,-11.8%,-1.0%,-114.7*
COc1ccc(CN2[C@@H](CC(C)=O)c3ccc(/C=C/C(C)=O)cc3S2(=O)=O)cc1,?,7.7,-0.1%,?,?,-102.4*
CC1CCN(S(=O)(=O)c2ccc3c(c2)oc(=O)n3CC(=O)N2CCCCC2)CC1,/,/,-3.9%,1.2%,/,/
COc1ccc2cc3c(N)nn(C(=O)C4CCC(C(C)(C)C)CC4)c3nc2c1 (centres undefined),?,3.4,1.8%,2.7%,6.8%,-86.0*
CN(Cc1ccccc1)C(=O)C1CCN(S(=O)(=O)c2ccc3c(c2)oc(=O)n3C)CC1,/,/,-8.2%,-0.2%,/,/
COc1cc(C2NC(=O)NC(C)=C2C(=O)Nc2cc(C)cc(C)c2)ccc1O (centres undefined),/,/,-1.2%,-3.5%,/,/
COc1ccccc1-c1cc(C(F)(F)F)nc(S(=O)(=O)CCCC(=O)Nc2cc(OC)c(OC)c(OC)c2)n1,/,/,1.2%,-1.1%,/,/
NS(=O)(=O)c1ccc(NC(=O)COC(=O)c2cc([N+](=O)[O-])ccc2Cl)cc1,-1.7%,7.9,2.0%,-0.5%,-4.3%,-89.9*
CCOc1ccc(CCNC(=O)Cn2c(-c3cccs3)cc3ccccc32)cc1,/,/,-3.6%,1.3%,/,/
CC(C)N(C(=O)[C@H]1C[C@H](CC(=O)NCCCN(C)C)C(=O)N2CCc3c([nH]c4ccc(Cl)cc34)[C@]12C)C(C)C,?,11.7,-0.1%,0.7%,18.4µM*,-25.5
COc1cc(OC)c2c(c1C(CCN1CCCC1)c1ccc(N(C)C)cc1)OC(=O)CC2c1ccc(N(C)C)cc1 (centres undefined),/,-4.4,/,4.5%,/,/
N#CC(=C1C=CC(=NO)C(Cl)=C1)c1ccccc1,/,/,/,-16.0%,/,-97.7*
COC(=O)c1ccc(C(=O)OC)c(NC(=O)c2c(-c3ccccc3)c(-c3ccccc3)nn(C)c2=O)c1,/,/,0.6%,-7.9%,/,/
COc1ccc(NC(=O)N2c3ccc(OC)cc3C(C)=CC2(C)C)cc1,20.6µM*,-15.3,-12.8%,-7.0%,-58.1%,-1.2
Nc1nc(N2CCCCC2)c(C=O)c(N2CCCCC2)n1,-3.9%,10.7,3.5%,-0.7%,-16.4%,1.9
COCCNC(=S)N/N=C(\C)c1ccc(OC)cc1,3.9%,-0.1,-0.1%,-0.2%,-3.6%,1.6
CSc1nc(NCc2ccccc2)c2c3c(sc2n1)CN(C)CC3,23.1µM*,4.0,-0.6%,-6.4%,0.8%,?
Cc1cccc(NC(=O)c2cc(S(=O)(=O)NCc3ccc4c(c3)OCO4)ccc2F)c1C,/,/,-6.4%,5.4%,/,/
COc1cc2nc(Nc3ccc(C)c(C)c3)nc(N)c2cc1OC,?,56.9,3.5%,-2.6%,?,-97.5*
CCN1/C(=C/c2ccc3cccc(C)c3[n+]2CC)Sc2ccccc21,17.8%,-10.7,-146.9%,?,1.9%,-103.3*
CCc1c(C)sc2nc(C(C)C)nc(SCC(=O)N3CCc4ccccc4C3)c12,0.0%,-2.9,0.7%,0.5%,1.3%,-66.8*
CCOCCCNC(=O)C(=O)Nc1c2c(nn1-c1ccc(OC)cc1)CSC2,/,/,0.1%,-1.0%,/,/
SMILES,MCF10A rerep,Giardia kill,Vif-APOBEC3F blk,Vif-APOBEC3G blk,SW480 rereplic,IL1B secr inh
CCS(=O)(=O)N1CCc2cc(C(=O)Nc3cc(OC)c(Cl)cc3OC)ccc21,/,/,-3.8%,-2.5%,/,/
CCOc1ccc(C(=O)Nc2cc(-c3nc4ccccc4[nH]3)ccc2Cl)cc1[N+](=O)[O-],?,6.9,-1.8%,12.6µM*,?,-20.4
Cc1ccnc(Sc2ccc([N+](=O)[O-])cc2[N+](=O)[O-])n1,?,2.9,-0.7%,-10.9%,11.6µM*,-103.7*
Cc1ccc(/C=N/NC(=O)Cc2ccc(Cl)cc2)c(O)c1,14.5%,6.6,?,-11.9%,7.31µM*,65.5
COc1ccc(OCC(=O)NNc2c3ccccc3nc3ccccc23)cc1,?,-3.4,-0.3%,-0.7%,-3.1%,-51.0*
O=C(NCCCc1cnc[nH]1)NCCCN(Cc1ccc(Cl)cc1)c1ccc(Br)cn1,/,2.6,/,-28.0%,/,/
CC(C)(C)NC(=O)[C@H]1CN(Cc2cccnc2)CCN1C[C@@H](O)C[C@@H](Cc1ccccc1)C(=O)N[C@H]1c2ccccc2C[C@H]1O,?,/,/,/,3.2%,/
c1ccc(-c2nnnc3ccccc23)cc1,-1.4%,16.7,3.3%,-3.0%,-9.7%,20.0
COc1ccc(-c2csc3ncnc(N4CCN(c5ccccc5[N+](=O)[O-])CC4)c23)cc1,16.4µM*,16.0,6.1%,-9.3%,?,-6.1
Cc1cc(C)c2c(N)c(C(=O)Nc3ncc(C)s3)sc2n1,9.2µM*,-107.6*,3.0%,-10.5%,?,-19.4
CCOC(=O)C1=C(C)NC2=C(C(=O)C(C(=O)OCC)C(c3ccco3)C2)C1c1ccccn1 (centres undefined),372.7%[0.0737 µM],-12.8,-0.5%,0.3%,6.51µM*,4.5
Cc1ccc(SCc2nc(-c3ccc(C(=O)NCC(C)c4ccccc4)cc3)oc2C)cc1 (centres undefined),/,/,0.8%,2.9%,/,/
Cc1cccc(/C=C/C(=O)c2ccc(NC3=NCCCS3)cc2)c1,?,-5.8,-0.1%,?,9.2µM*,-86.7*
CCOP(=O)(OCC)c1nc(/C=C/c2ccccc2)oc1NCc1ccccc1,?,-6.0,3.1%,2.0%,20.6µM*,-74.9*
Clc1ccc2c(NCc3ccccn3)ccnc2c1,18.5%,26.5,-5.0%,-6.3%,-10.6%,12.9
Cc1ccc(/C=C2/Sc3ccccc3N(CC(=O)NCC3CCCO3)C2=O)cc1 (centres undefined),?,30.6,-0.8%,-2.2%,-6.7%,-29.8
O=C(Nc1nc2n(n1)C(c1ccccc1)C=C(c1ccccc1)N2)c1ccccc1 (centres undefined),/,/,-1.4%,-7.1%,/,/
COc1ccc(/C(N)=N/OC(=O)CSc2ccccc2)cc1,28.7%,20.2,-7.3%,2.5%,0.6%,-60.0*
O=C(Oc1oc(-c2ccco2)nc1C=Nc1ccccc1)c1ccoc1,-2.3%,-12.9,-2.2%,-0.1%,1.2%,-68.2*
COc1ccccc1CNC(=O)c1ccc(-c2nc(CN3CCc4ccccc43)c(C)o2)cc1,/,/,0.9%,1.0%,/,/
CC(=O)N1N=C(c2ccc(NS(C)(=O)=O)cc2)CC1c1ccc2nccnc2c1 (centres undefined),1.1%,12.1,-0.2%,0.4%,-62.1%[1.84 µM],15.9
CC(C)C1NCCc2c1sc1ccccc21 (centres undefined),4.6%,3.0,6.4%,-0.1%,-3.9%[9.22 µM],-50.2*
O=C(COC(=O)C1(c2ccc(F)cc2)CCCC1)NCc1ccc2c(c1)OCO2,3.2%,-8.8,0.4%,0.3%,-6.2%,-3.9
